Several values for one entry are separate records, joined by “and”; a condition that tells them apart may be missing. Equal values may be shown once. Among all 5,500 compounds or so, about 2,000 (36%) were called active. Another 18% or so got no clear call; they are omitted. Rule as the data show it: active = normalized growth mostly below about 0.91 (no sharp cut-off); inconclusive = no clear call, values can overlap the other calls; inactive = mostly above about 0.92. This is one part of the list.
Assay: chemical genetic growth profiling, strain panel (AID 1159580);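 also: tested at 20 µM; growth read once vehicle control cultures reached saturation at 30 °C; 1 = growth at the plate median or of vehicle wells; lower values mean less growth of the strain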
Settings: S. cerevisiae deletion strains, growth OD

Measured: normalized growth

CC(=O)OCC1=C(C(=O)O)N2C(=O)[C@@H](NC(=O)CCCC(N)C(=O)O)C2SC1 (some centres not stated)
inactive: locus YAL013W, strain DEP1, stronger effect = lower value 1.02 | locus YAL021C, strain ccr4, stronger effect = lower value 1.01 | locus YAL026C, strain drs2, stronger effect = lower value 1.01 | locus YAL030W, strain snc1, stronger effect = lower value 0.998 | locus YBL061C, strain skt5, stronger effect = lower value 0.997 | locus YBR009C, strain hhf1, stronger effect = lower value 1.02 | locus YBR021W, strain FUR4, stronger effect = lower value 0.998 | locus YBR023C, strain chs3, stronger effect = lower value 0.987 | locus YBR171W, strain sec66, stronger effect = lower value 1 | locus YBR229C, strain ROT2, stronger effect = lower value 1 | locus YBR231C, strain swc5, stronger effect = lower value 0.992 | locus YBR279W, strain paf1, stronger effect = lower value 0.989 | locus YCL011C, strain gbp2, stronger effect = lower value 1 | locus YCL016C, strain dcc1, stronger effect = lower value 0.988 | locus YCL029C, strain bik1, stronger effect = lower value 1.02 | locus YCL061C, strain MRC1, stronger effect = lower value 0.997 | locus YCL069W, strain vba3, stronger effect = lower value 0.997 | locus YCR088W, strain abp1, stronger effect = lower value 0.998 | locus YDL005C, strain med2, stronger effect = lower value 0.992 | locus YDL035C, strain GPR1, stronger effect = lower value 1.03 | locus YDL040C, strain nat1, stronger effect = lower value 0.99 | locus YDL074C, strain BRE1, stronger effect = lower value 1 | locus YDL101C, strain DUN1, stronger effect = lower value 1.01 | locus YDL134C, strain PPH21, stronger effect = lower value 1.01 | locus YDL185W, strain tfp1, stronger effect = lower value 1 | locus YDL192W, strain arf1, stronger effect = lower value 1.01 | locus YDR001C, strain nth1, stronger effect = lower value 0.99 | locus YDR069C, strain doa4, stronger effect = lower value 1.01 | locus YDR101C, strain arx1, stronger effect = lower value 1 | locus YDR137W, strain rgp1, stronger effect = lower value 0.985 | locus YDR150W, strain NUM1, stronger effect = lower value 1.02 | locus YDR159W, strain sac3, stronger effect = lower value 1.01 | locus YDR162C, strain NBP2, stronger effect = lower value 1.02 | locus YDR195W, strain ref2 0.963 | locus YDR297W, strain sur2, stronger effect = lower value 0.999 | locus YDR318W, strain mcm21, stronger effect = lower value 1.05 | locus YDR334W, strain swr1, stronger effect = lower value 0.996 | locus YDR335W, strain msn5, stronger effect = lower value 0.992 | locus YDR388W, stronger effect = lower value 0.986 | locus YDR392W, strain spt3, stronger effect = lower value 0.942 | locus YDR502C, strain sam2, stronger effect = lower value 1.04 | locus YEL003W, strain gim4, stronger effect = lower value 0.994 | locus YEL037C, strain rad23, stronger effect = lower value 0.99 | locus YEL061C, strain CIN8 (second series), stronger effect = lower value 0.991 | locus YEL061C, strain CIN8, stronger effect = lower value 1.01 | locus YER015W, strain faa2, stronger effect = lower value 0.993 | locus YER016W, strain bim1, stronger effect = lower value 0.999 | locus YER110C, stronger effect = lower value 0.994 | locus YER111C, strain swi4, stronger effect = lower value 0.995 | locus YER155C, strain BEM2 (second series), stronger effect = lower value 1 | locus YER155C, strain BEM2, stronger effect = lower value 1 | locus YER167W, strain BCK2, stronger effect = lower value 1.03 | locus YFR010W, strain ubp6, stronger effect = lower value 1.01 | locus YGL078C, strain dbp3, stronger effect = lower value 1.01 | locus YGL086W, strain mad1, stronger effect = lower value 1.04 | locus YGL167C, strain pmr1, stronger effect = lower value 0.992 | locus YGL173C, strain kem1, stronger effect = lower value 1.01 | locus YGL227W, strain vid30, stronger effect = lower value 0.994 | locus YGL240W, strain doc1, stronger effect = lower value 0.998 | locus YGL248W, strain PDE1, stronger effect = lower value 1 | locus YGL253W, strain hxk2, stronger effect = lower value 0.982 | locus YGR078C, strain PAC10, stronger effect = lower value 1.01 | locus YGR135W, strain pre9, stronger effect = lower value 1.06 | locus YGR229C, strain SMI1, stronger effect = lower value 1.01 | locus YGR252W, strain gcn5, stronger effect = lower value 1.04 | locus YHR013C, strain ard1, stronger effect = lower value 1.09 | locus YHR027C, strain rpn1, stronger effect = lower value 0.99 | locus YHR030C, strain SLT2, stronger effect = lower value 1.01 and 0.982 | locus YHR079C, strain IRE1 (second series), stronger effect = lower value 0.999 | locus YHR079C, strain IRE1, stronger effect = lower value 0.988 | locus YHR094C, strain hxt1, stronger effect = lower value 0.991 | locus YHR129C, strain ARP1, stronger effect = lower value 1 | locus YHR142W, strain chs7, stronger effect = lower value 0.994 | locus YHR200W, strain rpn10, stronger effect = lower value 1.02 | locus YIL066C, strain RNR3, stronger effect = lower value 1.04 | locus YIL073C, strain SPO22, stronger effect = lower value 1.25 | locus YIL125W, strain kgd1, stronger effect = lower value 1 | locus YIR030C, strain dcg1, stronger effect = lower value 1 | locus YJL092W, strain hpr5, stronger effect = lower value 0.993 | locus YJL095W, strain BCK1 (second series), stronger effect = lower value 0.99 | locus YJL095W, strain BCK1, stronger effect = lower value 1.01 | locus YJL115W, strain asf1, stronger effect = lower value 0.985 | locus YJL129C, strain trk1, stronger effect = lower value 1 | locus YJL134W, strain LCB3, stronger effect = lower value 1 | locus YJL154C, strain vps35, stronger effect = lower value 0.986 | locus YJL164C, strain tpk1, stronger effect = lower value 1.01 | locus YJL166W, strain qcr8, stronger effect = lower value 0.989 | locus YJL168C, strain set2, stronger effect = lower value 0.996 | locus YJL187C, strain SWE1 (second series), stronger effect = lower value 1.03 | locus YJL187C, strain SWE1, stronger effect = lower value 0.994 | locus YJR043C, strain POL32, stronger effect = lower value 1.01 | locus YJR066W, strain TOR1, stronger effect = lower value 0.942

Source: PubChem BioAssay AID1159580 (chemical genetic matrix, 2015)
